Source: ChEMBL document CHEMBL2218924, “A broad activity screen in support of a chemogenomic map for kinase signalling research and drug discovery” (Biochem J, 2013)

Columns and labels:
[1] = biological target: G protein-coupled receptor kinase 5 (Homo sapiens) (UniProt P34947); settings: at 1 µM
[2] = biological target: G protein-coupled receptor kinase 6 (Homo sapiens) (UniProt P43250); settings: at 1 µM
Chain of G protein-coupled receptor kinase 6 (Homo sapiens) (P43250 whole entry, looked up): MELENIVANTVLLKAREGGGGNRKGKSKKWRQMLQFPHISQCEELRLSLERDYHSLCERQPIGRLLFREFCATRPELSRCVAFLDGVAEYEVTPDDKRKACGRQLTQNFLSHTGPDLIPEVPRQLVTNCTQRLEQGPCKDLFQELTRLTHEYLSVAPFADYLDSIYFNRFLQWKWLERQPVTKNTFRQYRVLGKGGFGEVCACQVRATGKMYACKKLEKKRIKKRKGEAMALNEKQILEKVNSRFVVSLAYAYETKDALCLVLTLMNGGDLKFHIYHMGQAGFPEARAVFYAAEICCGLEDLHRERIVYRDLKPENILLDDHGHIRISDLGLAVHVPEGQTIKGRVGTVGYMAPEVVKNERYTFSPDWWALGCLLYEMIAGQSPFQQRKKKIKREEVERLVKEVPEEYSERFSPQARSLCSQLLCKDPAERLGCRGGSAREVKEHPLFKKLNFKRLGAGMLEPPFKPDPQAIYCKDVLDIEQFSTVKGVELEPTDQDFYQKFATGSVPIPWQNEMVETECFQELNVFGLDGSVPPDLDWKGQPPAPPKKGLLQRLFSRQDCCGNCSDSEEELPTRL

Chain of G protein-coupled receptor kinase 5 (Homo sapiens) (P34947 whole entry, looked up): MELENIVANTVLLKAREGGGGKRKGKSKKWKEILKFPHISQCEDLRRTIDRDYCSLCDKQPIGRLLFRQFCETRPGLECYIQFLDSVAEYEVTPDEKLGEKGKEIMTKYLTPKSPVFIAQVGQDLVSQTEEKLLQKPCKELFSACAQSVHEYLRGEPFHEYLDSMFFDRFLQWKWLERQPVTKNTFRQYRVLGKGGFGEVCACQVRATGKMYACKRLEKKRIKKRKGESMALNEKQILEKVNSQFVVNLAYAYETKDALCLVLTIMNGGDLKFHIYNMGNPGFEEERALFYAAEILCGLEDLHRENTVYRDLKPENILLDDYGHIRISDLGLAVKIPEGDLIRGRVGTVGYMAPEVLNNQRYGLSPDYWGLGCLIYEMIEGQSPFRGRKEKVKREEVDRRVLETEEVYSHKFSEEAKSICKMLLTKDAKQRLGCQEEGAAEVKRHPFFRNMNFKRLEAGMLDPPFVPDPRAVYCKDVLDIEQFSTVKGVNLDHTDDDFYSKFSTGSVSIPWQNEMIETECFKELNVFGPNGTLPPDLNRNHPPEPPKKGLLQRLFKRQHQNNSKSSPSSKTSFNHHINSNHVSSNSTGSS

Row | Structure (SMILES) | residual activity [1] [%] | residual activity [2] [%]
1 | Nc1n[nH]c2nc3ccccc3nc12 | 98 | 93
2 | O=C1Nc2ccccc2/C1=C1/Nc2ccccc2/C1=N\OCCC(O)CO (centres undefined) | – | 68
3 | NC(=O)c1ccc(-c2nc(-c3ccc4c(c3)OCCO4)c(-c3ccccn3)[nH]2)cc1 | – | 95
4 | O=C1Nc2ccc(Cl)cc2/C1=C/c1cc(Cl)c(O)c(Cl)c1 | – | 90
5 | CC(C)(C)c1nc2c3ccc(F)cc3c3c(=O)[nH]ccc3c2[nH]1 | 72 | 59
6 | COc1cc2nccc(Oc3ccc(NC(=S)NC(=O)c4ccccc4C)cc3)c2cc1OC | 98 | 87
7 | O=C(NC(NC(=S)Nc1ccc(F)c([N+](=O)[O-])c1)C(Cl)(Cl)Cl)C(c1ccccc1)c1ccccc1 (centres undefined) | 90 | 100
8 | Nc1cccc(-c2cc3c(Oc4cccc(O)c4)ncnc3[nH]2)c1 | 92 | 93
9 | Nc1ccc2ncnc(NCCc3ccc(Oc4ccccc4)cc3)c2c1 | 104 | 105
10 | O=C1C(Cl)=C(N2C(=O)CCC2=O)C(=O)c2ccccc21 | 98 | 88
11 | O=C1c2ccccc2-[n+]2ccc3c([nH]c4ccccc43)c21 | 91 | 88
12 | CCN(CC)CCCCN1c2ccccc2Oc2ccc(Cl)cc21 | 107 | 102
13 | COc1ccc(Cl)cc1NC(=O)Nc1cc(C)nc2ccccc12 | – | 98
14 | Cc1cccc(-c2[nH]c(C(C)(C)C)nc2-c2ccc3c(c2)OCO3)n1 | 105 | 103
